Hits are enriched below; roughly 3.9% of the tested compounds scored in any of these assays.
TGFb SMAD3 inh – TGF-b pathway inhibition. HepG2 CAGA-GFP TGF-b/SMAD3 reporter, GFP fluorescence, 18 h; TGF-beta stimulated, 500 pg/mL final. AID 588855. Potency, µM (top dose mostly 46.1 µM), without a hit: top-dose activity, negative = inhibition, actives largely listed as inhibitors. 410,000 tested, 1.2% active; note: % is set by controls: 0 for no effect and ±100 for the full control effect; nearly all actives have a fitted effect of over 65% in size
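Inhibition was scored as loss of TGF-beta-induced (500 pg/mL final, 18 hours, 37 degrees C) GFP in HEPG2 cells carrying a CAGA-GFP reporter, in DMEM with 1% FBS. Well GFP was summed per cell; Activity was normalised to unstimulated and stimulated DMSO wells, then concentration-response fitting.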
HT1080NT lethal – kills 2HG-producing HT-1080-NT fibrosarcoma cells; HT-1080-NT fibrosarcoma viability, CellTiter-Glo ATP luminescence, 48 h; Potency, µM (series often up to 46.1 µM), without a hit: at the top dose activity, negative = less viability, actives largely listed as cytotoxic; 360,000 tested, 1.6% active; AID 686970;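 note: NT is the 2HG producing partner of a matched IDH1 knockdown line; 0% = DMSO-treated cells and -100% = media-only wells without cells; nearly all actives have a fitted effect of over 55% in size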
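HT-1080-NT; 750 cells/well; 5% FBS RPMI; 48 h compound, 37 degrees C; CellTiter-Glo luminescence; curve fitting and curve-class assignment.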
HepG2 tox – kills HepG2 cells in TGF-b inhibitor counter-screen; HepG2 CAGA-GFP viability, ATP luminescence, 18 h; Potency, µM (top dose mostly 46.1 µM), inactives show top-dose activity change, negative = cytotoxicity, usual class: cytotoxic; 410,000 tested, 0.76% active
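HepG2 CAGA-GFP cells (1000/well, DMEM with 1% FBS) received compound, then TGF-beta at 500 pg/mL final, and were incubated 18 hours at 37 degrees C. Viability was read by CellTiter-Glo luminescence. Media-only wells were set as complete cell-killing and DMSO as no toxicity.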
HT1080 IDH1KD tx – kills HT-1080 cells with IDH1 knockdown. HT-1080 IDH1 knockdown viability, ATP luminescence, 48 h. 360,000 tested, 2% active. Potency, µM (top dose mostly 46.1 µM), inactives show at the highest dose activity, negative = toxicity, hits mostly cytotoxic. AID 686971;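 note: 0% = DMSO wells and -100% = cell-free medium wells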
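Viability of IDH1-knockdown HT-1080 fibrosarcoma cells was assessed by CellTiter-Glo after 48 h at 37 °C with titrated compound; concentration-effect curves were classified by fit quality and response size.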
S2 tox – reduces viability in counter-screen for ATXN expression inhibitors | Potency, µM (highest dose often 56.7 µM), most hits filed as cytotoxic | AID 651635 | 400,000 tested, 0.49% active | S2 cells (HEK-293 line with an ATXN2-luciferase reporter) viability, CellTiter-Fluor protease fluorescence, 24 h; note: nearly all actives have a fitted effect of over 40% in size
ATXN2 expr inh – reduces ATXN2 reporter expression in HEK-293 cells; HEK-293 ATXN2-luciferase reporter, luminescence, 24 h; Potency, µM (highest dose often 57 µM), for inactives: at the highest dose activity change, negative = inhibition, usual class: inhibitors; 360,000 tested, 0.72% active; note: % is set by controls: 0 for no effect and ±100 for the full control effect; nearly all actives have a fitted effect of over 55% in size
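ATXN2-luciferase reporter cells (luciferase flanked by upstream and downstream ATXN2 gene portions) were treated 24 h at 37 °C with compounds at up to 57 uM. SteadyGlo luminescence gave expression; GF-AFC fluorescence gave viability.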
Numbers without * were called inactive; i = inactive; ? = inconclusive; . = not tested or not shown; ! = not confirmed by another sample; [ ] = remark or other dose. Calls come from the whole dose curve; as a rule, active = well fitted curve in the direction sought with a large enough effect; inconclusive = small, poorly fitted or top-dose-only effect, or another doubt; inactive = no such curve, though single readings can be large; an effect the other way counts as inactive or inconclusive. Potency is the fitted concentration of half-maximal effect.

SMILES | TGFb SMAD3 inh | HT1080NT lethal | HepG2 tox | HT1080 IDH1KD tx | S2 tox | ATXN2 expr inh
CCc1nnc(NC(=O)CSc2nnc(-c3ccccc3O)n2-c2ccc(C)cc2)s1 | -3% | 13µM* | 8% | 13µM* | i | 20%
O=[N+]([O-])c1ccc(O)c2ncccc12 | 5.6µM* | 6.5µM* | -31% | 16µM* | 13µM*! | 10µM*
COc1ccc(C2CC(=O)C=C(NCc3ccc4c(c3)OCO4)C2)cc1 (configuration not stated) | 10% | -8% | 19% | -1% | i | .
CCN(CC)CCNC(=O)C1CCN(S(=O)(=O)c2c(C)noc2/C=C/c2ccccc2F)CC1 | ? | ? | 14µM*! | ? | ? | 13µM*
CCCCCC1CCNCC1 | ? | . | -51% | . | . | .
CC(=O)c1cc2c(cc1NC(=O)c1cnn(-c3ccc(C)cc3)c1-n1cccc1)OCO2 | 1% | . | -12% | . | . | .
COc1ccc(CNC(=O)Cc2c(C)c3cc4c(C)coc4cc3oc2=O)cc1OC | -1% | . | -16% | . | . | .
NS(=O)(=O)c1ccc(NC(=O)/C=C/c2ccc3c(c2)OCO3)cc1 | 15% | 7.3µM* | 7% | 0.73µM* | ? | -30%
Cc1ccc(OCc2cc(=O)n3c4c(sc3n2)CCCC4)c(C)c1 | 2% | . | 2% | . | i | 8%
CN1CCN(NC(=O)c2cc(-c3ccc(Br)s3)nc3ccccc23)CC1 | ? | 21µM* | -22% | 23µM* | i | -24%
O=C1C=CC(=O)N1CCNc1ncc(C(F)(F)F)cc1Cl | 13µM* | ? | 11µM* | 23µM* | . | 25µM*
NC(=S)NN=C1c2cc(OCCN3CCOCC3)ccc2-c2ccc(OCCN3CCOCC3)cc21 | ? | ? | -60% | ? | . | 7.9µM*
CCOc1ccc(-n2c(C)nc3cc(C(=O)NCCC4=CCCCC4)ccc32)cc1 | 18µM* | . | -31% | . | i | 2%
CN(CC(=O)Nc1cccc(F)c1)C(=O)c1ccc(C2SCCS2)cc1 | ? | -5% | -12% | -18% | i | -37%
O=C1CC(c2ccccc2)Cc2nc3ncnn3cc21 (configuration not stated) | -4% | 11µM* | -16% | ? | i | -1%
COCc1cc(C)nc(OCC(=O)N/N=C/c2ccc(O)cc2O)c1C#N | 7% | -28% | -12% | ? | i | -35%
CC1CN(S(=O)(=O)c2ccc(C(=O)Nc3nnc(-c4ccco4)o3)cc2)CC(C)O1 (configuration not stated) | -8% | -28% | -28% | -17% | i | -17%
Cc1nc2n(c(=O)c1CCN1CCC(c3noc4cc(F)ccc34)CC1)CCC[C@H]2O | . | . | . | . | i | -11%[25.6 µM]
COc1cc(CNc2ccc(N3CCCC3)cc2)cc(Cl)c1OC | ? | 16µM* | -16% | ? | i | ?
CC(=O)c1cccc(NC(=O)Cn2c(C)c3cnn(-c4ccccc4)c(=O)c3c2C)c1 | ? | . | -12% | . | i | -6%
NC(=S)N/N=C/c1ccc(-c2ccc(SC(F)F)cc2)o1 | 10µM* | ? | -53% | ? | i | -17%
Cc1oc(-c2cccc(Cl)c2)nc1CN1CCCC(C(=O)NC(C)c2ccc3c(c2)OCCO3)C1 (configuration not stated) | ? | ? | -33% | 16µM* | ? | ?
CC12CCC(C(=O)NCc3ccccc3)(OC1=O)C2(C)C (configuration not stated) | 0% | 7% | -17% | 5% | i | -6%
NS(=O)(=O)c1ccc(CCNc2nc3c(-c4cccc(F)c4)nnn3c3ccc(Cl)cc23)cc1 | ? | . | 8.9µM* | . | i | 0%
CCCNC(=O)c1cc2c(c(-c3cccc(-c4ccc(F)cc4)c3)n1)[C@H](CCO)N(S(=O)C(C)(C)C)C2 (some centres not stated) | ? | ? | -7% | ? | ? | ?
